The structures appear in SMILES notation. Records with an inconclusive call do not appear. Activity calls are given as the source filed them. Calls follow the shape of the dose curve; as a rule, active = well fitted curve in the direction sought with a large enough effect; inconclusive = small, poorly fitted or top-dose-only effect, or another doubt; inactive = no such curve, though single readings can be large; an effect the other way counts as inactive or inconclusive.

The test system of one experiment is C33A. Put plainly: Primary qHTS to identify gynecologic anti-cancer compounds using libraries of approved drugs and bioactive compounds (AID 1345084). Also: nearly all actives have a fitted effect of over 55% in size. Conditions: Gynecologic cancer cell panel viability, ATPlite luminescence, 48 h; series mostly up to 57.5 µM. The method in brief: (§1)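 Cells, 1,000 per well, plated 16 h, then exposed 48 h at 37 C to compounds. Viability by ATPlite luminescence after 15 min at room temperature.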

The test system of the next experiment is CASKI. The experiment is described as above. Conditions: Gynecologic cancer cell panel viability, ATPlite luminescence, 48 h; series mostly up to 57.5 µM. The method in brief:
as §1
Background: Cellular ATP, detected with luciferase, serves as a proxy for viable cell number.

In a further experiment the test system is Es-2. Described as above. Conditions: Gynecologic cancer cell panel viability, ATPlite luminescence, 48 h; series mostly up to 57.5 µM. The method in brief: as §1
In the next experiment the test system is HeLa. Described as above. Conditions: Gynecologic cancer cell panel viability, ATPlite luminescence, 48 h; series mostly up to 57.5 µM. In outline: as §1
The test system of another experiment is Hek293T. The description is as above. Conditions: Gynecologic cancer cell panel viability, ATPlite luminescence, 48 h, control line for the selectivity index; series mostly up to 57.5 µM. In outline:
as §1

In a further experiment the test system is JEG-3. Described as above. Conditions: Gynecologic cancer cell panel viability, ATPlite luminescence, 48 h; series mostly up to 57.5 µM. In outline:
as §1

Another experiment deals with PA-1. The description is as above. Conditions: Gynecologic cancer cell panel viability, ATPlite luminescence, 48 h; series mostly up to 57.5 µM. The method in brief:
as §1

The next experiment relates to Tov-21-G. The description is as above. Conditions: Gynecologic cancer cell panel viability, ATPlite luminescence, 48 h; series mostly up to 57.5 µM. In outline:
as §1

The next experiment deals with Tov112D. The description is as above. Conditions: Gynecologic cancer cell panel viability, ATPlite luminescence, 48 h; series mostly up to 57.5 µM. The method in brief: as §1
For experiment [1], the target named is Calcium and integrin-binding protein 1 (Homo sapiens) (UniProt Q99828). Put plainly: Primary qHTS for Identification of Calcium Integrin Binding Protein 1 (CIB1) Competitor (AID 1508620).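 Also: GST tagged CIB1 binding a fluorescein labelled alphaIIb integrin peptide tracer; top concentration of the series differs between compounds.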 Conditions: CIB1-GST / FITC-alphaIIb peptide fluorescence polarization; series mostly up to 114 µM. The method in brief: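 Fluorescence polarization competition: CIB1-GST (1 uM final) preincubated with compound 15 min at room temperature, then FITC-labeled alphaIIb peptide (100 nM final) added for another 15 min. Polarization read at Ex 480/Em 540.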
Sequence of Calcium and integrin-binding protein 1 (Homo sapiens) (Q99828 whole entry, looked up): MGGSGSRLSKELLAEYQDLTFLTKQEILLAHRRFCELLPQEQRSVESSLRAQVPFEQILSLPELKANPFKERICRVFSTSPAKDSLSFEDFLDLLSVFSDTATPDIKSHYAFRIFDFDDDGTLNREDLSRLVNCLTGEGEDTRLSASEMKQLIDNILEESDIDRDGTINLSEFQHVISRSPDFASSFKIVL
(In qHTS, concentration-response curves come from the screen itself.)

Experiment [2] in a line: Primary qHTS for inhibitors of nuclear receptor binding SET domain protein 2 (NSD2) in an isogenic RCH-ACV NSD2 p.E1099K mutant (9B) (AID 1645876). Also: nearly all actives have a fitted effect of over 70% in size. Conditions: RCH-ACV NSD2 E1099K (9B) viability, CellTiter-Glo, 72 h; series mostly up to 44.9 µM.
A short description of experiment [3]: Primary qHTS for inhibitors of nuclear receptor binding SET domain protein 2 (NSD2) in an RCH-ACV wild type WT cells (2C) (AID 1645877). Also: nearly all actives have a fitted effect of over 70% in size. Also: potency is read from the fitted curve at half-maximal effect. Conditions: RCH-ACV (leukaemia line) NSD2 WT (2C) viability, CellTiter-Glo, 72 h; series mostly up to 44.9 µM.
Experiment [4] has as its target Glutathione peroxidase 1 (Homo sapiens) (UniProt P07203). Put plainly: Primary qHTS Assay for Inhibitors of Recombinant Selenoprotein Glutathione Peroxidase 1 (GPX1) (AID 1845191). Also: nearly all actives have a fitted effect of over 65% in size. Conditions: recombinant GPX1, GR-coupled NADPH fluorescence, 15 min; series mostly up to 48.8 µM. The method in brief:
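Recombinant GPX1 (10 nM final) was preincubated with compound for 30 min at room temperature, then reacted with 1 mM GSH, 0.5 mM CHP, 0.5 mM NADPH and 100 nM glutathione reductase; NADPH fluorescence (340/450 nm) was read at 0 and 15 min.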

For experiment [5], the target named is Phospholipid hydroperoxide glutathione peroxidase GPX4 (Homo sapiens) (UniProt P36969). Put plainly: Primary qHTS Assay for Inhibitors of Recombinant Selenoprotein Glutathione Peroxidase 4 (GPX4) (AID 1845192). Also: nearly all actives have a fitted effect of over 65% in size. Conditions: recombinant GPX4, GR-coupled NADPH fluorescence, 15 min; series mostly up to 50 µM. In outline: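 GR-coupled readout: 100 nM GR, 1 mM GSH, 0.5 mM NADPH; NADPH fluorescence (ex 340/em 450 nm) read at t=0 and after 15 min RT. GPX4 200 nM, preincubated 30 min with compound; substrate 0.5 mM CHP.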
Sequence of Phospholipid hydroperoxide glutathione peroxidase GPX4 (Homo sapiens) (P36969 whole entry, looked up): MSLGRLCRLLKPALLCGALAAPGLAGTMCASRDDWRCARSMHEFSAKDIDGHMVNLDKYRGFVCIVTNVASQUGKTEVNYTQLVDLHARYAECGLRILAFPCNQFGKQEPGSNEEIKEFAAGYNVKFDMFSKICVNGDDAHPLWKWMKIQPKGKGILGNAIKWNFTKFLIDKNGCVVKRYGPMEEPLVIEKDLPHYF

In experiment [6] the target is Luciferin 4-monooxygenase (Photinus pyralis) (UniProt P08659). Put plainly: Primary firefly luciferase (FLuc) qHTS assay for identification of artifact compounds. (AID 1845220). Also: nearly all actives have a fitted effect of over 60% in size. Conditions: purified firefly luciferase, luminescence, 5 min; series mostly up to 54.1 µM. In outline:
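qHTS, 15 min compound preincubation with substrate (10 uM luciferin, 10 uM ATP) at RT, then 10 nM FLuc; 5 min; luminescence; % inhibition vs no-enzyme/DMSO controls, 4-parameter Hill fit.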

Experiment [7] in a line: Primary fluorescence-based thiol-reactive (MSTI) qHTS assay for identification of artifact compounds. (AID 1845221).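 Also: thiol-reactive compounds lower the probe fluorescence signal; nearly all actives have a fitted effect of over 65% in size.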 Conditions: MSTI thiol-reactivity probe, 1 h; series mostly up to 53.8 µM. The method in brief: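 MSTI probe at 4 uM final in 2% DMSO/PBS pH 7.4; compounds, 1 h at room temperature in dark. Fluorescence Ex/Em 525/598 nm, normalised to Acetyl-MSTI and MSTI, fitted to 4-parameter Hill.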

The subject of experiment [8] is Nanoluciferase (engineered Oplophorus gracilirostris luciferase). Put plainly: Primary Nanoluciferase (NLuc) qHTS assay for identification of artifact compounds. (AID 1845222). Conditions: NLuc-conditioned medium, Nano-Glo luminescence, 5 min; series mostly up to 54.1 µM. In outline: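 Luminescence read-out of secreted NLuc in S16 cell conditioned medium (1:55); compounds tested with 15 min RT preincubation, then Nano-Glo substrate 1:100, 5 min. % inhibition vs no-enzyme and DMSO controls, 4-parameter Hill fit.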

In another experiment the test system is OV90. Put plainly: Primary qHTS to identify gynecologic anti-cancer compounds using libraries of approved drugs and bioactive compounds (AID 1345084). Also: nearly all actives have a fitted effect of over 55% in size. Conditions: Gynecologic cancer cell panel viability, ATPlite luminescence, 48 h; series mostly up to 57.5 µM. In outline:
as §1

Experiment [9] has as its system Zika virus NS2B-NS3 protease (linked construct). Put plainly: Primary screen NINDS Rhodamine qHTS for Zika virus inhibitors (AID 1347160). Also: nearly all actives have a fitted effect of over 55% in size. Conditions: purified NS2B-NS3 protease, Rhodamine110 substrate fluorescence; series mostly up to 57.1 µM. The method in brief:
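Percent inhibition, normalized to uninhibited and enzyme-free controls, is fitted to a 4-parameter Hill equation. Fluorescence change comes from a 15-min cleavage of 1.5 microM bis-peptide Rhodamine110 substrate by 25 nM linked NS2B-NS3 at room temperature.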

Experiment [10] can be described thus: Primary redox qHTS assay for identification of artifact compounds. (AID 1845223). Conditions: Amplex Red/HRP redox cycling with DTT, fluorescence; series mostly up to 53.8 µM. In outline: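 Amplex Red (25 uM) and HRP (250 mU/mL) in HBSS, with compounds for 15 min, then 250 uM DTT for 30 min, room temperature, dark. Fluorescence 525/598 nm read; normalized to DMSO and 10 uM DA3003; Hill fit.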

Sequence of Glutathione peroxidase 1 (Homo sapiens) (P07203 whole entry, looked up): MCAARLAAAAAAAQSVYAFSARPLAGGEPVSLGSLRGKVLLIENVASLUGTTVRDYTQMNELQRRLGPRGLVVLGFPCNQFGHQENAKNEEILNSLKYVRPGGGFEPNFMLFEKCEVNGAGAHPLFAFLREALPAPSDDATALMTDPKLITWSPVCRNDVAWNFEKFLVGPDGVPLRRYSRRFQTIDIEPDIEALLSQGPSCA

`Nc1ccc(N)c([N+](=O)[O-])c1`: the Potency entry in the experiment with C33A, in the experiment with CASKI, in the experiment with Es-2, in the experiment with HeLa, in the experiment with Hek293T and with JEG-3 was “inactive” in each case. Moreover, the Potency result in the experiment with PA-1, in the experiment on Tov-21-G and in the experiment on Tov112D was “inactive” throughout.

Regarding `CC1(C)SC2C(NC(=O)[C@H](NC(=O)N3CCNC3=O)c3ccccc3)C(=O)N2C1C(=O)O` (stereo partly specified), in experiment [1], the result was inactive. Besides, the Potency result in [2], in experiment [3], in experiment [4], in experiment [5], in [6] and in [7] was “inactive” each time. Besides, the Potency result (in experiment [8]; in the experiment on C33A; with CASKI; in the experiment on Es-2; with HeLa; in the experiment on Hek293T) was “inactive” throughout. Moreover, the Potency entry with JEG-3, in the experiment with OV90, in the experiment with PA-1, in the experiment on Tov-21-G and in the experiment on Tov112D was “inactive” in each case.

Regarding `CCCCc1nc(Cl)c(CO)n1Cc1ccc(-c2ccccc2-c2nnn[nH]2)cc1`, the Potency entry in [9], in experiment [2], in [3], in experiment [5], in experiment [6] and in experiment [7] was “inactive” each time. The Potency entry (in experiment [10]; in the experiment with C33A; in the experiment on CASKI; with Es-2; with HeLa; in the experiment on Hek293T) was “inactive” each time. Also, the Potency result in the experiment on JEG-3, in the experiment on OV90, with PA-1, with Tov-21-G and in the experiment with Tov112D was “inactive” throughout. Moreover, the result in [1] was inactive.

In the case of `CNCCN(C)Cc1cn[nH]c1-c1ccc(OC2CC(OCCC3CCOCC3)C2)cc1` (stereo unspecified), the result in experiment [1] was inactive. The Potency result in [4] and in experiment [5] was “inactive” throughout.

`CCCCOc1ccc(-c2cncc(C(=O)NCc3cccnc3N3CCOCC3)c2)cc1Cl`: the Potency entry in experiment [9], in experiment [2], in experiment [3], in [4], in [5] and in experiment [6] was “inactive” each time. Further, the Potency entry (in experiment [7]; in [8]; in [10]; in the experiment with C33A; in the experiment with CASKI; in the experiment on Es-2) was “inactive” each time. In addition, the Potency result with HeLa, with Hek293T, in the experiment on JEG-3, in the experiment on OV90, in the experiment with PA-1 and in the experiment on Tov-21-G was “inactive” in each case. In the experiment with Tov112D, the Potency result is “inactive”. The result in experiment [1] was inactive.

On to `CN([C@H]1c2cc(OCCCC(F)(F)F)ccc2OC(C)(C)[C@@H]1O)S(C)(=O)=O`, for which the Potency result (in [9]; in [6]; in experiment [7]; in experiment [8]; in experiment [10]; in the experiment with C33A) was “inactive” each time. Further, the Potency entry in the experiment on CASKI, in the experiment on Es-2, in the experiment on HeLa, in the experiment with Hek293T, with JEG-3 and with OV90 was “inactive” each time. For the same compound, the Potency entry in the experiment with PA-1, in the experiment with Tov-21-G and with Tov112D was “inactive” in each case.

With `CC(=O)N1CCN([C@H]2CCN(C(=O)N(C)[C@H](C)c3cc(C(F)(F)F)cc(C(F)(F)F)c3)[C@@H](c3ccc(F)cc3C)C2)CC1`, the Potency result in [9], in experiment [4], in [5], in experiment [6], in experiment [7] and in experiment [8] was “inactive” in each case. In addition, the Potency entry in the experiment with C33A, with CASKI, with Es-2, with HeLa, in the experiment on Hek293T and in the experiment with JEG-3 was “inactive” throughout. The Potency result with OV90, in the experiment with PA-1, in the experiment with Tov-21-G and in the experiment with Tov112D was “inactive” throughout. In addition, the outcome in experiment [1] was inactive. In addition, the Potency in [3] was 14.5 µM (active).
